The other results are listed elsewhere or left out. Values without a mark were called inactive.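 The calls were made as follows: active = fluorescence change span, or the activity score built from it, above 25; inactive = the rest.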
Test: autofluorescence of compounds in yeast s288c, dose response, artefact control for yeast TOR pathway GFP screen, primary hits, KU SAR, s288c parental (AID 488829)
Settings: S. cerevisiae s288c parental, compound autofluorescence, flow cytometry, 3 h; at 33 µM; active compounds read high

Row | SMILES | fluorescence change (span)
1 | Cc1ccc(-c2nn(C(C)(C)C)c3ncnc(N)c23)cc1 | 0.41
2 | CN(C)CCCNc1nc(N)c([N+](=O)[O-])c(Nc2cccc(F)c2)n1 | 0.05

Source: PubChem BioAssay AID488829 (NMMLSC, 2010)
